Measurements from PubChem BioAssay (Tox21).
“And” between values parts separate entries of the source, which are not always exact repeats. Equal entries are not always repeated. Inconclusive results are not listed. Where a call stands in place of a potency, no number is given. Where a structure was tested more than once in an assay, its records may differ in their call. The source made the active and inactive calls. Unless noted, calls follow the shape of the dose curve; as a rule, active = well fitted curve in the direction sought with a large enough effect in the repeat runs; inconclusive = weak or mixed curves; inactive = no such curve, though single readings can be large; an effect the other way counts as inactive or inconclusive.

Tests used:
[1] = qHTS assay to identify small molecule antagonists of the androgen receptor (AR) signaling pathway using the MDA cell line in the presence of 0.5 nM R1881 - cell viability counter screen (AID 1259242); also: nearly all actives have a fitted effect of over 45% in size
Procedure, shortened: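 Viability of MDA-kb2 cells was multiplexed with the luciferase AR readout; after 16 hr with compounds and R1881 at 0.5 nM final, CellTiter-Fluor fluorescence was recorded.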

[2] = molecular target: Androgen receptor (Homo sapiens) (UniProt P10275); test: qHTS assay to identify small molecule antagonists of the androgen receptor (AR) signaling pathway using the MDA cell line in the presence of 0.5 nM R1881 (AID 1259243); also: nearly all actives have a fitted effect of over 50% in size
Procedure, shortened: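 Reporter cells cultured without CO2 receive test chemicals, then 0.5 nM R1881 final; after 16 hr at 37C, ONE-Glo is added and light output recorded.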

[3] = molecular target: Estrogen receptor (Homo sapiens) (UniProt P03372); test: qHTS assay to identify small molecule antagonists of the estrogen receptor alpha (ER-alpha) signaling pathway using the BG1 cell line in the presence of 0.1 nM 17-beta-estradiol (AID 1259244); also: nearly all actives have a fitted effect of over 50% in size; also: potency is read from the fitted curve at half-maximal effect
Procedure, shortened: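 Estradiol at 0.1 nM (final) stimulates the endogenous ER-alpha of VM7Luc4E2 cells carrying an ERE-driven luciferase; compounds are co-incubated 22 h at 37C and luciferase output quantified by luminescence.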

[4] = qHTS assay to identify small molecule phospholipidosis (PLD) inducers (AID 1259344; active = well fitted curve in the direction sought with a large enough effect; an effect the other way counts as inactive or inconclusive; also: potency is read from the fitted curve at half-maximal effect)
Procedure, shortened: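 Phospholipidosis is scored by imaging LipidTOX-stained pits in HepG2 cells exposed to compound for 24 h at 37 C; pit counts and integrated intensities per well and per cell serve as outputs.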

[5] = qHTS assay to identify small molecule HDAC inhibitors (AID 1259364); also: potency is read from the fitted curve at half-maximal effect;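 also: wild-type HCT-116 cells with endogenous class I/II HDAC activity; nearly all actives have a fitted effect of over 45% in size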
Procedure, shortened: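 Read-out: luminescence of HDAC-Glo I/II reagent, 30 min RT, reflecting class I/II deacetylase activity in whole HCT-116 cells pre-exposed 2 h to DMSO-dissolved compounds.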

[6] = qHTS assay to identify small molecule HDAC inhibitors - cell viability counter screen (AID 1259365); also: series mostly up to about 92 µM; nearly all actives have a fitted effect of over 50% in size
Procedure, shortened: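 HCT-116 wild-type, overnight attachment; 2hr drug exposure, 37C; CellTiter-Glo luminescent ATP readout after 30min RT.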

[7] = qHTS assay to identify small molecule agonists of the sonic hedgehog signaling (Shh) pathway - cell viability counter screen (AID 1259366); also: nearly all actives have a fitted effect of over 50% in size
Procedure, shortened: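 Compounds in DMSO were pin-transferred onto 3T3 Gli1-Luc cells that had settled 4hr; plates then stood 24hr at 37C and 5% CO2. One hour before the end, CellTiter-Fluor was added and fluorescence recorded.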

[8] = qHTS assay to identify small molecule antagonists of the sonic hedgehog signaling (Shh) pathway (AID 1259369; calls by dose curve; also: nearly all actives have a fitted effect of over 45% in size; also: potency is read from the fitted curve at half-maximal effect)
Procedure, shortened: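 For antagonist detection, the reporter line received test compounds together with conditioned medium, incubated 24hr at 37 C, 5% CO2, then luminescence was recorded following 30min room-temperature luciferase reagent incubation.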

[9] = molecular target: Estrogen receptor beta (Homo sapiens) (UniProt Q92731); test: qHTS assay to identify small molecule agonists of the estrogen receptor beta (ER-beta) signaling pathway (AID 1259377; active = well fitted activation curve with a large enough effect in the signal ratio in the repeat runs, not every such curve was filed as active; the % refers to the signal ratio)
Procedure, shortened: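 qHTS in ER-beta-UAS-bla HEK293T cells: 6 hr settling, then 16 hr compound at 37C, then LiveBLAzer substrate 2 h at RT before fluorescence reading.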

[10] = molecular target: Estrogen receptor beta (Homo sapiens) (UniProt Q92731); test: qHTS assay to identify small molecule antagonists of the estrogen receptor beta (ER-beta) signaling pathway (AID 1259378; active = well fitted inhibition curve with a large enough effect in the signal ratio in the repeat runs, not every such curve was filed as active; the % refers to the signal ratio; also: potency is read from the fitted curve at half-maximal effect)
Procedure, shortened: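 Antagonist mode: compounds added to beta-lactamase reporter HEK293T ER-beta-UAS cells stimulated with E2 (1nM final), 16 hr at 37C. LiveBLAzer B/G FRET substrate, 2 hours room temperature, fluorescence read-out.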

[11] = qHTS assay to identify small molecule agonists of the androgen receptor (AR) signaling pathway in the presence of an antagonist - cell viability counter screen (AID 1259379);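 also: MDA-kb2 human breast cancer cells carrying an MMTV luciferase reporter; series mostly up to about 92 µM; nearly all actives have a fitted effect of over 25% in size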
Procedure, shortened: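 Seed MDA-kb2 at 3,000 cells/well; incubate 5 hr, 37C, 0% CO2. Add nilutamide to 3.0uM final, then pin compounds at 15 concentrations. Incubate 16 hr. Add CellTiter-Fluor at 15 hr, read fluorescence after 1 hr.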

[12] = qHTS assay to identify small molecule agonists of the estrogen receptor beta (ER-beta) signaling pathway - cell viability counter screen (AID 1259380); also: nearly all actives have a fitted effect of over 30% in size; also: potency is read from the fitted curve at half-maximal effect
Procedure, shortened: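 CellTiter-Glo read, 30 min RT, same wells as bla assay; cells ER-beta-UAS-bla HEK293T; 16 hr compound, 37C; medium 2% charcoal-stripped FBS.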

[13] = molecular target: Androgen receptor (Homo sapiens) (UniProt P10275); test: qHTS assay to identify small molecule agonists of the androgen receptor (AR) signaling pathway in the presence of an antagonist (AID 1259381; calls by dose curve; also: nearly all actives have a fitted effect of over 15% in size)
Procedure, shortened: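 Test compounds at 15 concentrations were incubated for 16hr with MDA-kb2 reporter cells in presence of 3.0uM nilutamide (final). Signal: ONE-Glo luciferase luminescence.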

[14] = qHTS assay to identify small molecule antagonists of the estrogen receptor beta (ER-beta) signaling pathway - cell viability counter screen (AID 1259382);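 also: HEK293T cells carrying ER-beta-UAS-bla reporter stimulated with estradiol; series mostly up to about 92 µM; nearly all actives have a fitted effect of over 55% in size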
Procedure, shortened: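 In this multiplexed counter screen, cells were seeded at 2,000 per well in medium with 2% charcoal-stripped FBS and incubated 6 hr before compound and 1nM final E2 were added. Sixteen hours later, ATP-based luminescence reported viability.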

[15] = molecular target: Estrogen receptor (Homo sapiens) (UniProt P03372); test: qHTS assay to identify small molecule agonists of the estrogen receptor alpha (ER-alpha) signaling pathway in the presence of an antagonist (AID 1259383; calls by dose curve; also: top concentration of the series differs between compounds; nearly all actives have a fitted effect of over 15% in size)
Procedure, shortened: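 Stably transfected VM7Luc4E2 reporter cells, kept 5 days in charcoal-stripped serum, received ICI-182,780 at 10.0nM final before compound addition. Following 22hr incubation at 37C and 5% CO2, luciferase signal was read by luminescence.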

[16] = qHTS assay to identify small molecule agonists of the estrogen receptor alpha (ER-alpha) signaling pathway in the presence of an antagonist - cell viability counter screen (AID 1259386);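 also: series mostly up to about 92 µM; cells exposed to compounds for 22 h at 37 °C before the viability read; nearly all actives have a fitted effect of over 30% in size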
Procedure, shortened: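 Viability counter screen using VM7Luc4E2 (full-length ER-alpha, four ERE-luciferase). The cells were treated with compounds alongside ICI-182,780 10.0nM for 22hr, and live-cell protease fluorescence was quantified with CellTiter-Fluor.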

[17] = qHTS assay to identify small molecule antagonists of the sonic hedgehog signaling (Shh) pathway - cell viability counter screen (AID 1259367); also: nearly all actives have a fitted effect of over 55% in size
Procedure, shortened: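 Cells: 3T3 Gli1-Luc, 2,000/well, 4 hr pre-incubation. Compounds in DMSO, then conditioned medium. Incubation 24 hr, 37C, 5% CO2. CellTiter-Fluor at 23 hr, 1 hr, fluorescence.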

[18] = qHTS assay to identify small molecule agonists of the sonic hedgehog signaling (Shh) pathway (AID 1259368; calls by dose curve;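 also: NIH/3T3-derived 3T3Gli1-Luc cells carrying a stable Gli1-driven firefly luciferase reporter; series mostly up to about 92 µM; nearly all actives have a fitted effect of over 15% in size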)
Procedure, shortened: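 A Gli1 transcriptional response element controlled firefly luciferase in 3T3Gli1-Luc cells. Compounds and a positive control were added 4 hr after plating, and cells were incubated a further 24 hr at 37 C before luminescence detection.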

[19] = qHTS assay to identify small molecule agonists or antagonists of the thyroid stimulating hormone receptor (TSHR) signaling pathway - wild type cell line counter screen (AID 1259384; calls by dose curve)
Procedure, shortened: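 Counter screen in untransfected Hek293: compounds (15-point titration, triplicate) plus phosphodiesterase inhibitor Ro20-1724 added after 18 h plating; 30 min RT. Intracellular cAMP via competitive d2/cryptate immunoassay, 1 h incubation.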

[20] = molecular target: Thyrotropin receptor (Homo sapiens) (UniProt P16473); test: qHTS assay to identify small molecule antagonists of the thyroid stimulating hormone receptor (TSHR) signaling pathway (AID 1259385; calls by dose curve; also: nearly all actives have a fitted effect of over 20% in size)
Procedure, shortened: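 Antagonist mode: compound-treated TSHR-expressing HEK293 cells were stimulated with 1.5 ng/mL TSH (final) in presence of Ro20-1724 for 30 min at RT. HTRF cAMP detection after 1 h; each compound tested at 15 concentrations, triplicate.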

Sequence of Thyrotropin receptor (Homo sapiens) (P16473 whole entry, looked up): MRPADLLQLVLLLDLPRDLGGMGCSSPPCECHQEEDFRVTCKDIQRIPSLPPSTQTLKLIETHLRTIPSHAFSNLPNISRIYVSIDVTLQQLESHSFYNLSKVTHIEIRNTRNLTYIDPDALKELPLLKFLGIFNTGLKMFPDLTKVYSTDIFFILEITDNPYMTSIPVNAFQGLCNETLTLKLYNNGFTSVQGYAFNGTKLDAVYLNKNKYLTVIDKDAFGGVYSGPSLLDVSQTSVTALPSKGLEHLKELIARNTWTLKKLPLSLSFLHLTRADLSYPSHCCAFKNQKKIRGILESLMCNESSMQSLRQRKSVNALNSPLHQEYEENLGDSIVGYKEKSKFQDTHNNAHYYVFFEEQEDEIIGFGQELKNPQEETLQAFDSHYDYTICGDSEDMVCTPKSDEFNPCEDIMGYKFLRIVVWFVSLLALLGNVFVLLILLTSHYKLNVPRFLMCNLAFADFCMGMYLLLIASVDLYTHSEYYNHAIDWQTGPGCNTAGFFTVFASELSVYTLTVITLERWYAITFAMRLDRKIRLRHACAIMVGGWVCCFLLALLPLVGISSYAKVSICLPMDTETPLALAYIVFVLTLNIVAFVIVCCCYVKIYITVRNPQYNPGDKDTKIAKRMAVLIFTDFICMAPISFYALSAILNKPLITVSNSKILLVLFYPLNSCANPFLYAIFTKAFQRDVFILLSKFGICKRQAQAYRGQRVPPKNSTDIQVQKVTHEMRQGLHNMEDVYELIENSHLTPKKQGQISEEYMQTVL
Sequence of Estrogen receptor beta (Homo sapiens) (Q92731 whole entry, looked up): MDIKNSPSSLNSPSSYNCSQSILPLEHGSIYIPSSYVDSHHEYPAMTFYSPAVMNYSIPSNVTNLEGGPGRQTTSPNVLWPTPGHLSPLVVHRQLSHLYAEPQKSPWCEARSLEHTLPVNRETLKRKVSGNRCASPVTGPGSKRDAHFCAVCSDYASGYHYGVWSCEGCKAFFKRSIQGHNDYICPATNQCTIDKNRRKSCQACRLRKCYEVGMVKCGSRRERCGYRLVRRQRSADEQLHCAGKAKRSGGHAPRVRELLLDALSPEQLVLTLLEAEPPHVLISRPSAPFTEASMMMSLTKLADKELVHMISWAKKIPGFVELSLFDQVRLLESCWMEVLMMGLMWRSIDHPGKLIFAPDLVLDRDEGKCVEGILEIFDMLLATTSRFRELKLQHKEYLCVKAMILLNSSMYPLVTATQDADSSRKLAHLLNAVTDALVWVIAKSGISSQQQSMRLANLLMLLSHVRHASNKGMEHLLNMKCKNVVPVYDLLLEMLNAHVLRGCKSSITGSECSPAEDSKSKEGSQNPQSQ
Sequence of Estrogen receptor (Homo sapiens) (P03372 whole entry, looked up): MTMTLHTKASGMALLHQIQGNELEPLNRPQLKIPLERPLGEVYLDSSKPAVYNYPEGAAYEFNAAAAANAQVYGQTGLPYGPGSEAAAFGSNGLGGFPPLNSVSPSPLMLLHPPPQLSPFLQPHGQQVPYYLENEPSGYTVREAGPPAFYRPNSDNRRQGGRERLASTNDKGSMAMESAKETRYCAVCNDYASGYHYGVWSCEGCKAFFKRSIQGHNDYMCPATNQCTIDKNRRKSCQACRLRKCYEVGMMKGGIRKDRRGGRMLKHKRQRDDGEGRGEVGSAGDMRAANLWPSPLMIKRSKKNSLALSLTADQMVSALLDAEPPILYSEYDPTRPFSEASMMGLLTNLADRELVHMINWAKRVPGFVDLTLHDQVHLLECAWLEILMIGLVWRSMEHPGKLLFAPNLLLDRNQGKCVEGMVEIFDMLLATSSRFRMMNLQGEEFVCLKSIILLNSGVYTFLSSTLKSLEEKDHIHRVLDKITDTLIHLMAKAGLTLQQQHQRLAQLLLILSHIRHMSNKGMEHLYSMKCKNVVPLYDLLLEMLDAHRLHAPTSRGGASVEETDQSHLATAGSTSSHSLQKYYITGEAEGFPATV
Sequence of Androgen receptor (Homo sapiens) (P10275 whole entry, looked up): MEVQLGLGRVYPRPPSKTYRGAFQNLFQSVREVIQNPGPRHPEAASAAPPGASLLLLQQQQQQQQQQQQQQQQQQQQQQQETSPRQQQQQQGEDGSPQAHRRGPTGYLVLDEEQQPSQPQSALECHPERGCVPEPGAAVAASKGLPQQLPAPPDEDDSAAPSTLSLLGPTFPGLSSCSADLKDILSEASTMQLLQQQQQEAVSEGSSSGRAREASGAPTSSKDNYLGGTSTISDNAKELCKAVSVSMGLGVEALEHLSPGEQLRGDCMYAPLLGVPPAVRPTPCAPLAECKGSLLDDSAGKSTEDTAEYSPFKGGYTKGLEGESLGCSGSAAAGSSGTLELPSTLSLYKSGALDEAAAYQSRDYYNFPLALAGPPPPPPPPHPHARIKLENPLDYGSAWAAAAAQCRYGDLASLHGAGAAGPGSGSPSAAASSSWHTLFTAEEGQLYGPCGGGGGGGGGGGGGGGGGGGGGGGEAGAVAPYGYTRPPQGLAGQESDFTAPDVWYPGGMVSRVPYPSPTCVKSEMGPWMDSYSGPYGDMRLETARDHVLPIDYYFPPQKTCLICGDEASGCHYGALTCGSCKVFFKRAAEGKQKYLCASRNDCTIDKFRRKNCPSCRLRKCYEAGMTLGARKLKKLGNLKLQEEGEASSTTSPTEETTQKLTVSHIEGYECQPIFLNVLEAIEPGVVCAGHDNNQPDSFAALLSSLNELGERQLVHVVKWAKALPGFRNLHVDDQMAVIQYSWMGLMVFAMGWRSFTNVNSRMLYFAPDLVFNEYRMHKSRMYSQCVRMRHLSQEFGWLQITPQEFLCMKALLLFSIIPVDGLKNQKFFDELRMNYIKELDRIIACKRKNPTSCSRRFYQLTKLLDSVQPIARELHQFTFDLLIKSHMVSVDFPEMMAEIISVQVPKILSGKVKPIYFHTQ

Row | Compound | Potency [1] | Potency [2] | Potency [3] | Potency [4] | Potency [5] | outcome [6] | Potency [7] | Potency [8] | outcome [9] | Potency [10] | Potency [11] | Potency [12] | outcome [13] | Potency [14] | Potency [15] | Potency [16] | Potency [17] | outcome [18] | Potency [19] | outcome [20]
1 | COc1cc2c(c(OC)c1OC)-c1ccc(OC)c(=O)cc1[C@@H](NC(C)=O)CC2 | inactive | inactive | 27 µM (active) | 0.708 µM (active) | inactive | inactive | inactive | 1.7 nM (active) and 2.4 nM (active) | inactive | inactive | inactive | 27 µM (active) and inactive | inactive | inactive | inactive | inactive |  |  |  | 
2 | CC(O)COc1ccccc1 (configuration not stated) | inactive | inactive |  | inactive | inactive | inactive | inactive | inactive | inactive | inactive | inactive | inactive | inactive | inactive |  | inactive | inactive | inactive | inactive | inactive
3 | C[C@]12C[C@H](O)[C@H]3[C@@H](CCC4=CC(=O)CC[C@@]43C)[C@@H]1CC[C@@H]2C(=O)CO | inactive |  | inactive | inactive | inactive | inactive | inactive | 2.44 µM (active) and 344 nM (active) and 750 nM (active) | inactive | inactive | inactive | inactive |  |  | inactive |  | inactive | inactive | inactive | inactive
4 | CCn1cc(C(=O)O)c(=O)c2ccc(C)nc21 | inactive |  | inactive | inactive | inactive | inactive | inactive | inactive | inactive | inactive | inactive | inactive |  |  | inactive | inactive | inactive | inactive | inactive | inactive
5 | CC(=O)Oc1ccccc1C(=O)O | inactive | inactive | inactive | inactive | inactive | inactive | inactive | inactive | inactive | inactive | inactive | inactive | inactive |  | inactive |  | inactive | inactive | inactive | inactive
6 | COc1ccc(O)cc1 | inactive | inactive |  | inactive | inactive | inactive | inactive | 21.7 µM (active) | inactive | inactive | inactive | inactive | inactive |  |  | inactive |  |  | inactive | inactive
7 | CN(C)Cc1cc(CN(C)C)c(O)c(CN(C)C)c1 | inactive | inactive | inactive |  | inactive | inactive | inactive | inactive |  |  | inactive | inactive | inactive | inactive | inactive | inactive | inactive |  | inactive | inactive
8 | C1CNCCN1 | inactive |  | inactive | inactive | inactive | inactive | inactive | 5.61 µM (active) and inactive | inactive | inactive | inactive | inactive |  |  | inactive |  | inactive | inactive | inactive | inactive
9 | Cc1cccc(C)c1O | inactive | inactive | inactive |  | inactive | inactive | inactive | inactive | inactive | inactive | inactive | inactive | inactive | inactive | inactive | inactive |  |  |  | 
10 | c1ccc2[nH]c(-c3cscn3)nc2c1 | inactive | inactive | inactive | inactive | 9.75 µM (active) and 486 nM (active) and 1.19 µM (active) | inactive | inactive | inactive | inactive | inactive | inactive | inactive | inactive | inactive | inactive | inactive |  |  | inactive | inactive
11 | COCCOCCOC | inactive | inactive | inactive |  | inactive | inactive | inactive | inactive | inactive | inactive | inactive | inactive | inactive |  | inactive |  | inactive | inactive | inactive | inactive
12 | Cc1cccc(Nc2cc(Cl)nc(SCC(=O)O)n2)c1C | inactive | inactive | inactive | inactive | inactive | inactive | inactive | inactive |  |  | inactive | inactive | inactive | inactive | inactive |  |  |  | inactive | inactive
13 | CCCCCCCCCCCCCC(=O)OC(C)C | inactive | inactive | inactive | inactive | inactive | inactive | inactive | inactive | inactive | inactive | inactive | inactive | inactive |  | inactive |  |  | inactive | inactive | inactive
14 | CC(=O)OC/C=C(C)/C=C/C=C(C)/C=C/C1=C(C)CCCC1(C)C | inactive |  | inactive | inactive | inactive | inactive | inactive | 24.3 µM (active) | inactive | 54.5 µM (active) | inactive | inactive |  | inactive | inactive | inactive | inactive | inactive | inactive | inactive
